Each structure is given as a SMILES string. Results filed as inconclusive are left out. Activity calls are given as the source filed them. Unless noted, how the calls were made is not given here.

Experiment [1] is described as follows: qHTS profiling of the MIPE4 collection as inhibitors of Plasmodium falciparum (3D7) proliferation (AID 743344).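 Further: scaled between DMSO vehicle wells and 0.29 µM artemisinin as full inhibition.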 Particulars: P. falciparum 3D7 in erythrocytes, SYBR Green DNA fluorescence, 72 h; at 28.5 µM unless noted. A digest of the protocol: (§1)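 Erythrocytes infected with P. falciparum (0.3% parasitemia, 2.5% hematocrit) incubated with compounds 72 h at 37 C, 5% CO2. Lysis with saponin/Triton buffer containing SYBR Green I, overnight at room temperature in the dark; DNA fluorescence (485/535 nm) normalised to 0.29 uM artemisinin and DMSO.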
(qHTS replaces the single test concentration by a dilution series.)

Experiment [2] in a line: qHTS profiling of the MIPE4 collection as inhibitors of Plasmodium falciparum (DD2) proliferation (AID 743345). Particulars: P. falciparum Dd2 in erythrocytes, SYBR Green DNA, 72 h; at 28.5 µM unless noted. A digest of the protocol:
as §1

Experiment [3] can be described thus: qHTS profiling of the MIPE4 collection as inhibitors of Plasmodium falciparum (DD2) proliferation (Rep 2) (AID 743346). Particulars: P. falciparum Dd2 in erythrocytes, SYBR Green DNA, 72 h; at 28.5 µM unless noted. An outline of the steps: as §1
A short description of experiment [4]: qHTS profiling of the MIPE4 collection as inhibitors of Plasmodium falciparum (HB3) proliferation (AID 743347).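 Further: plate controls were DMSO vehicle wells for no effect and artemisinin wells for full effect.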 Particulars: P. falciparum HB3 in erythrocytes, SYBR Green DNA, 72 h; at 28.5 µM unless noted. A digest of the protocol: as §1
A short description of experiment [5]: High-throughput drug toxicity screening in the BPDCN cell line Gen2.2 (AID 1224824).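 Further: cells exposed to compounds for 48 h before reading.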 Conditions: Gen2.2 BPDCN cells; at 45.8 µM (top of the series) unless noted. An outline of the steps:
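Seed 500 exponentially growing Gen2.2 cells/well; add compounds by pin tool; incubate 48 h, 37 °C, 5% CO2; add CellTiter-Glo, 15 min RT; read luminescence. % activity vs DMSO (100%) and bortezomib (0%).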

A short description of experiment [6]: High-throughput drug toxicity screening in the BPDCN cell line Cal-1 (AID 1224825). Particulars: Cal-1 BPDCN cell viability, qHTS; at 45.8 µM (top of the series) unless noted. A digest of the protocol: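 Exponentially growing Cal-1 cells, 500 per well in phenol red-free RPMI with 10% FBS, were exposed to compounds for 48 h at 37 °C, 5% CO2. Viability was read by CellTiter-Glo luminescence and normalised to DMSO (100%) and 9.2 uM bortezomib (0%).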

A short description of experiment [7]: qHTS assay for measurement of the activity of small molecule inhibitors on Zika virus induced Caspase-3 activity in human iPSC derived neural progenitor cells (hNPCs) (AID 1224857; active means well fitted curve in the direction sought with a large enough effect; an effect the other way counts as inactive or inconclusive; further: nearly all actives have a fitted effect of over 65% in size; further: potency means the concentration at half of the fitted maximal effect). A digest of the protocol: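 Caspase-3/7 induction by a 6-hour ZIKV infection was quantified with a luminescent Caspase-Glo 3/7 reagent incubated 30 minutes at room temperature. Compounds were preincubated with hNPCs for 1 hour; inhibition was calculated against uninfected and infected control wells.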

Experiment [8] in a line: qHTS assay for measurement of the activity of small molecule inhibitors on Zika virus induced Caspase-3 activity in human astrocytoma cells (AID 1224859; active means well fitted curve in the direction sought with a large enough effect; an effect the other way counts as inactive or inconclusive; further: potency means the concentration at half of the fitted maximal effect). An outline of the steps: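 In SNB-19 cells plated at 250 cells/well and grown 16-20 h, compounds were applied 1 h before ZIKV (2 FFU/cell). Six hours later caspase-3/7 luminescence was recorded.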
Experiment [9] can be described thus: qHTS Screen of the MIPE 4.0 Collection Against Ewings Sarcoma (RDES) (AID 1259252; active means well fitted curve in the direction sought with a large enough effect; an effect the other way counts as inactive or inconclusive; further: nearly all actives have a fitted effect of over 35% in size; further: potency means the concentration at half of the fitted maximal effect). An outline of the steps: (§2)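 Compound titrations go onto adherent log-phase cells 4 h after seeding, incubate 48 h at 37C, then CellTiter-Glo luminescence reports viability relative to DMSO and cell-free controls.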
Experiment [10] in a line: qHTS Screen of the MIPE 4.0 Collection Against Ewings Sarcoma (EW8) (AID 1259255; active means well fitted curve in the direction sought with a large enough effect; an effect the other way counts as inactive or inconclusive; further: nearly all actives have a fitted effect of over 35% in size; further: potency means the concentration at half of the fitted maximal effect;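 on viability: 100% = DMSO-treated cells and 0% = medium-only wells without cells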). A digest of the protocol: as §2
Experiment [11] is described as follows: qHTS Screen of the MIPE 4.0 Collection Against Ewings Sarcoma (TC32) (AID 1259256; active means well fitted curve in the direction sought with a large enough effect; an effect the other way counts as inactive or inconclusive; further: nearly all actives have a fitted effect of over 45% in size; further: potency means the concentration at half of the fitted maximal effect). A digest of the protocol:
as §2

Experiment [12] in a line: qHTS Screen of the MIPE 4.0 Collection Against Ewings Sarcoma (TC71) (AID 1259253; active means well fitted curve in the direction sought with a large enough effect; an effect the other way counts as inactive or inconclusive; further: potency means the concentration at half of the fitted maximal effect; nearly all actives have a fitted effect of over 40% in size). An outline of the steps: as §2
Experiment [13] in a line: qHTS profiling for inhibitors of Plasmodium falciparum (DD2) proliferation (AID 743323). Conditions: lower = more inhibition; at 28.7 µM (top of the series) unless noted. An outline of the steps:
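Parasite DNA quantified by SYBR Green fluorescence (ex 485, em 535 nm) after saponin/Triton lysis and overnight dark incubation. Cultures: 0.3% parasitemia, 2.5% hematocrit, 72 h, 37 C; data scaled between DMSO and 0.29 uM artemisinin.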

Experiment [14] in a line: qHTS profiling for inhibitors of Plasmodium falciparum (HB3) proliferation (AID 743324; active means well fitted curve in the direction sought with a large enough effect; an effect the other way counts as inactive or inconclusive;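 further: 100% = DMSO vehicle wells and 0% = artemisinin-treated control wells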). Conditions: Plasmodium falciparum HB3 blood-stage proliferation; at 28.7 µM (top of the series) unless noted. A digest of the protocol: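 P. falciparum HB3 grown in erythrocytes (0.3% parasitemia, 2.5% hematocrit final) with compound for 72 h at 37 C, 5% CO2. Parasite DNA detected by SYBR Green after saponin/triton lysis overnight; normalized to 0.29 uM artemisinin and DMSO.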

Experiment [15] can be described thus: Identifying Small Molecule Inhibitors of Pancreatic Cancer Stem Cells (SN12C, Adherent) (AID 1259358; active means well fitted curve in the direction sought with a large enough effect; an effect the other way counts as inactive or inconclusive;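 further: cell survival measured after 48 h of compound exposure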). An outline of the steps:
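Viability is scored by CellTiter-Glo luminescence 48 h after dosing, expressed as percent activity against vehicle and no-cell references. Spheroid formats rely on cells cultured 14 days in stem cell media beforehand.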

The compound `CC(C)[C@H](O)C(=O)N[C@@H](C)C(=O)N[C@@H]1C(=O)N(C)CCc2ccccc21` yielded a parasite growth, % of DMSO control in experiment [1] of 13.3%. In [2], this compound registered a parasite growth remaining, % of DMSO control (lower = more inhibition) of 14.9%. In experiment [3], this compound gave a parasite growth, % of control (lower = inhibition) of 26.2%. The compound further came in with a growth, % of control in experiment [4] of 17.8%. For the same compound, in experiment [5], the cell viability, % of control (lower = more cytotoxic) is 95.1%. Also, in experiment [6], the viability (% of control) amounted to 95.1%. Also, the Potency result in experiment [7], in experiment [8], in experiment [10] and in experiment [11] was “inactive” in each case. For the same compound, the Potency in experiment [9] is 16600 nM (active).
In [2], `COc1ccc(-c2ccc3ncc4c(c3c2)n(-c2ccc(N3CCNCC3)c(C(F)(F)F)c2)c(=O)n4C)cn1` yielded a parasite growth remaining, % of DMSO control (lower = more inhibition) of 6.37%. The parasite growth, % of control (lower = inhibition) in experiment [3] was determined as 9.13%. In [4], this compound had a growth, % of control of 3.39%. In addition, in experiment [5], the cell viability, % of control (lower = more cytotoxic) worked out at 0.968%. For the same compound, the viability (% of control) in [6] was determined as 0.939%. Besides, the Potency result in experiment [7] and in experiment [8] was “inactive” each time. Also, the Potency in [9] is 46.9 nM (active); in experiment [12], 5.9 nM (active).
`CN(C)N=Nc1nc[nH]c1C(N)=O`: the parasite growth, % of DMSO control in experiment [1] came to 86.1%. Also, the parasite growth remaining, % of DMSO control (lower = more inhibition) in experiment [2] worked out at 94.4%. For the same compound, the parasite growth, % of control (lower = inhibition) in [3] was determined as 87.6%. Also, the growth, % of control in experiment [4] came to 61.9%. Moreover, the cell viability, % of control (lower = more cytotoxic) in experiment [5] is 123%. In addition, the viability (% of control) in experiment [6] was 121%. Also, the Potency entry in [7], in experiment [8], in [10] and in experiment [11] was “inactive” throughout. Also, the Potency in experiment [9] is 18700 nM (active).
The compound `COc1ccc(C=CC(=O)Nc2ccccc2C(=O)O)cc1OC` returned a parasite growth, % of DMSO control in experiment [1] of 24.6%. In experiment [2], the parasite growth remaining, % of DMSO control (lower = more inhibition) is 90.5%. In [3], this compound yielded a parasite growth, % of control (lower = inhibition) of 48.9%. The compound further returned a growth, % of control in experiment [4] of 32%. For the same compound, the cell viability, % of control (lower = more cytotoxic) in experiment [5] worked out at 188%. For the same compound, in [6], the viability (% of control) came out at 104%. Moreover, the Potency in experiment [7] and in [8] was 2640 nM (active) each time. For the same compound, the Potency entry in experiment [9], in [10] and in [11] was “inactive” each time.
With `CNC1CCC(N(Cc2cccc(-c3ccncc3)c2)C(=O)c2sc3ccccc3c2Cl)CC1` (centres undefined), the parasite growth, % of DMSO control in experiment [1] came to 4.86%. Besides, the parasite growth, % of control (lower = inhibition) in [3] is 9.91%. The compound further had a growth, % of control in experiment [4] of 6.96%. Moreover, the cell viability, % of control (lower = more cytotoxic) in experiment [5] worked out at 3.76%. Further, the viability (% of control) in experiment [6] came to 1.63%. The Potency entry in experiment [7] and in [8] was “inactive” in each case. In addition, the Potency in [9] is 26400 nM (active); in experiment [10], 23500 nM (active); in [11], 20900 nM (active).
Consider `O=C(Nc1cccc(Cl)c1)Nc1ncc(CCNc2ncnc3ccsc23)s1`, for which the activity, percent of control in [13] was 4.65%. Besides, in [14], the remaining proliferation (% of control), lower = more inhibition was -0.601%. This compound also yielded a parasite growth remaining, % of DMSO control (lower = more inhibition) in experiment [2] of 67.5%. The same compound displayed a parasite growth, % of control (lower = inhibition) in experiment [3] of 39%. In experiment [4], the growth, % of control was determined as 5.75%. Further, in [5], the cell viability, % of control (lower = more cytotoxic) amounted to 122%. Moreover, in experiment [6], the viability (% of control) came to 20.2%. Moreover, the Potency result in experiment [7], in experiment [8] and in experiment [15] was “inactive” throughout. Further, the Potency in experiment [9] was 1180 nM (active); in experiment [10], 235 nM (active).

The record behind these values is PubChem BioAssay (NCATS).
